High-throughput results: PubChem, National Center for Advancing Translational Sciences (NCATS)
This is a sample that favours compounds with a hit; in the whole collection about 2.8% have one here.
POLH inh: inhibitors of human DNA polymerase eta. hit rate 1.2% among 390,000. recombinant Pol eta, fluorescent DNA replication assay. AID 588591. Potency, µM (titrated, usually from 114 µM), most hits filed as inhibitors
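Fluorescent replication assay: 50 nM final substrate added after a 15 min room-temperature compound preincubation with 10 nM enzyme. Signal taken at 0 min and again at 10 min.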
POLB inh: blocks human DNA polymerase beta activity. P06746. Pol beta primer extension/strand displacement, fluorescence kinetic. Potency, µM (highest dose often 114 µM), usual class: inhibitors. hit rate 1.3% among 340,000
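Pol beta (10 nM) was preincubated with compound for 15 min at room temperature. The reaction was then started with 50 nM substrate and read immediately and after a further 10 min at room temperature.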
PI5P4Ka inh: PI5P4K alpha (human) kinase inhibition. PI5P4Kalpha enzyme, ADP-Glo luminescence, 60 min; hits give low values. P48426. hit rate 1.2% among 330,000. max response, %; active = max response of -50% or lower; inconclusive = between -30% and -50%; inactive = -30% or higher; note: value at the top dose of about 77 µM
Target sequence (P48426 whole entry, looked up): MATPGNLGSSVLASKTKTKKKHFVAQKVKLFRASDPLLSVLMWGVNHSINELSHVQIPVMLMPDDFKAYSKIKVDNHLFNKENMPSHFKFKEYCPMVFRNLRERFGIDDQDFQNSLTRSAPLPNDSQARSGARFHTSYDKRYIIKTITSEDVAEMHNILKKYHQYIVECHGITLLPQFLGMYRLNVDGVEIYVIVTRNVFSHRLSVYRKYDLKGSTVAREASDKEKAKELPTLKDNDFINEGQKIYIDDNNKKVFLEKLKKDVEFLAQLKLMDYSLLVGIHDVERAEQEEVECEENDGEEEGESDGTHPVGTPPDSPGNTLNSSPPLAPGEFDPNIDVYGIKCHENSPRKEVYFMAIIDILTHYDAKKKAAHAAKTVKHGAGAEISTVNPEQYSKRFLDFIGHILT
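Human PI5P4Kalpha with substrate in 0.038 M HEPES pH 7.4, 0.28 mM EGTA, 0.1% CHAPS, 5% DMSO; reaction started with 5 microM ATP (final), 60 min at room temperature. ADP formed read by ADP-Glo luminescence.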
WRN inhibitor: blocks human WRN helicase; Q14191; WRN helicase unwinding, fluorescent forked duplex, kinetic; Potency, µM (top dose mostly 114 µM), most hits filed as inhibitors; hit rate 0.46% among 360,000; note: nearly all actives have a fitted effect of over 55% in size
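Fluorescence dequenching readout, ex 525 nm/em 598 nm, kinetic mode: forked duplex DNA (100 nM final) with adjacent fluorophore and quencher unwound by WRN (20 nM final) with 2 mM ATP. Compound preincubation 15 min, room temperature.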
POLI inh: inhibitors of human DNA polymerase iota; Q9UNA4; Pol iota fluorescent replication assay, 10 min; Potency, µM (doses to about 115 µM), hits mostly inhibitors; hit rate 1% among 390,000
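Fluorescent replication assay read twice, at 0 min and 10 min after adding 50 nM (final) substrate. Enzyme (10 nM) and compounds were first incubated 15 min at room temperature; enzyme-free buffer wells were negative controls.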
Pol kappa inh: inhibitors of human DNA polymerase kappa. AID 588579. Potency, µM (highest dose often 107 µM), most hits filed as inhibitors. hit rate 0.53% among 400,000. purified Pol kappa, fluorescent DNA synthesis assay, 10 min. Q9UBT6
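10 nM Pol kappa was preincubated with compounds for 15 min at room temperature. Reaction started with 50 nM (final) substrate. Fluorescence read kinetically at 0 and 10 min.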
Of the large screens only hits and unclear results are named; the others gave an inactive call. Unless noted, calls come from the whole dose curve; as a rule, active = well fitted curve in the direction sought with a large enough effect; inconclusive = small, poorly fitted or top-dose-only effect, or another doubt; inactive = no such curve, though single readings can be large; an effect the other way counts as inactive or inconclusive.

Cc1ccc(C(=O)OC2=C(C(=O)c3ccccc3)N(C)S(=O)(=O)c3ccccc32)cc1	POLB inh inconclusive, POLI inh 89.1µM (no result: PI5P4Ka inh, WRN inhibitor)
CCCCNC(=O)COC(=O)c1c2c(nc3ccccc13)/C(=C/c1cccs1)CC2	POLH inh inconclusive, POLB inh 25.1µM, PI5P4Ka inh inconclusive
O=C1/C(=C/c2ccco2)SC(=S)N1CCC(=O)N1CCCCC1CCO (stereo unspecified)	POLH inh 22µM, POLB inh inconclusive, PI5P4Ka inh inconclusive, WRN inhibitor 56µM
COc1cccc(/C=C(/C#N)c2ccc(Cl)cc2)c1OCc1cccc(C(=O)O)c1	POLB inh inconclusive
O=C(NCC(=O)N1CCN(c2ccccc2O)CC1)c1ccc2c(c1)OCO2	POLH inh inconclusive, POLB inh inconclusive, POLI inh 50µM
Cc1[nH]c2ccccc2c1/C=N/NC(=O)c1ccccc1	none
O=C(Nc1ccc([N+](=O)[O-])cc1Cl)c1cc(Cl)cc(Cl)c1O	POLI inh inconclusive (no result: POLH inh, POLB inh, PI5P4Ka inh, WRN inhibitor)
COc1cccc(-c2cn3c(n2)sc2cc(C(=O)NCCCc4ccccc4)ccc23)c1	none (no result: PI5P4Ka inh, WRN inhibitor)
Cc1ccc(NC(=O)C2CCN(S(=O)(=O)c3ccc4c(c3)NC(=O)C(C)S4)CC2)c(Cl)c1 (stereo unspecified)	POLB inh inconclusive, POLI inh 16µM
COc1ccc(Nc2cc(C)nc3ccc(OC)cc23)cc1	POLB inh 22.4µM, POLI inh inconclusive
COc1ccc(-c2c[n+]3c4n2CCCCC4=C(c2ccc(Br)cc2)C3)cc1	POLB inh 25.1µM, POLI inh inconclusive (no result: PI5P4Ka inh)
C=C1CCN(C(CC(C)C)C(=O)NCc2ccc(Cl)cc2)S(=O)(=O)c2ccccc21 (stereo unspecified)	none (no result: POLH inh, POLB inh, PI5P4Ka inh, WRN inhibitor)
CN(CCO)c1ccc(C=NNc2ccc([N+](=O)[O-])cc2S(=O)(=O)Nc2ccccc2C(=O)O)cc1	POLH inh inconclusive, PI5P4Ka inh -55, WRN inhibitor 45µM, POLI inh inconclusive (no result: POLB inh)
CCOC(=O)C1(C)CCCN(C(=O)c2ccc(-c3ccccc3)cc2)C1 (stereo unspecified)	none (no result: POLH inh, POLB inh, POLI inh, Pol kappa inh)
COC(=O)C1=C(C)N(CCCC(=O)O)C(=O)NC1c1ccc(-c2ccccc2)cc1 (stereo unspecified)	PI5P4Ka inh -75
CN(C)S(=O)(=O)c1cccc(NC(=O)c2ccc(-n3cncn3)c([N+](=O)[O-])c2)c1	none (no result: POLB inh)
COc1ccc(NC(=O)CSc2nc(N)c(NC(=O)c3ccccc3F)c(=O)[nH]2)cc1	none
CCC1C(=O)C(C)(C)C(=O)OC1c1ccc([N+](=O)[O-])cc1 (stereo unspecified)	POLB inh 89µM
CCc1cc2c(=O)c(-c3nc4ccccc4n3C)coc2c(CN2CCCCC2C)c1O (stereo unspecified)	POLH inh inconclusive, POLB inh 28µM, WRN inhibitor inconclusive, POLI inh 32µM
COC(=O)Cn1c(CCS(=O)(=O)c2ccc(C)c(C)c2)nc2ccccc21	none (no result: PI5P4Ka inh)
CCOC(=O)c1[nH]c(C)c(C(=O)/C=C/c2ccc(C(=O)O)cc2)c1C	POLH inh 22µM
CCS(=O)(=O)C1=NSC2=NC(=O)/C(=C\c3ccc(OC(=O)c4ccco4)cc3)C(=N)N21	POLH inh 79µM, PI5P4Ka inh -87, POLI inh inconclusive
COc1cc(Cl)c(C)cc1NC(=O)CCn1c(=O)c2cccn2c2cccnc21	POLH inh 79µM (no result: PI5P4Ka inh, WRN inhibitor)
COc1cccc(-n2cc(C(=O)NCCCOC(C)C)c3ccccc3c2=O)c1	none
CN(C)c1ccc(/C=C/c2cc[n+]([O-])cc2)cc1	none (no result: POLH inh, PI5P4Ka inh, WRN inhibitor, POLI inh, Pol kappa inh)
COc1ccc(OC)c(/C=C2\SC(=S)N(NS(=O)(=O)c3ccc(C)cc3)C2=O)c1	POLH inh 79µM, POLB inh inconclusive, PI5P4Ka inh -67
Cc1[nH]c2c(ccc3cccnc32)c1C	none
COc1ccc(C=CC(=O)c2ccc(OCc3ccccc3)c(OC)c2)cc1OC	none (no result: POLB inh, POLI inh, Pol kappa inh)
C=C(C)CN(CC)c1nc(N)c2c(N)nc3c(c2c1C#N)CC(=O)N3C12CC3CC(CC(C3)C1)C2	PI5P4Ka inh -87.3
Cc1cc(N)ccc1N1CCCC1	PI5P4Ka inh -72.0, WRN inhibitor 50.1µM, POLI inh inconclusive
COc1ccc(Cn2c(-c3ccccc3C)nc3c(c(=O)c4ccccc4n3C)c2=O)cc1	none (no result: POLB inh)
Cc1cc(C)c2nc(NC(=O)C3CC(=O)N(Cc4ccco4)C3)sc2c1 (stereo unspecified)	none
Cc1c(NC(=O)c2cc(-n3cnnc3)ccc2Cl)cccc1-c1nc2ccccc2o1	none
O=C(CCc1nnc2ccc(NCc3ccco3)nn12)N1CCN(c2ccccc2)CC1	POLH inh 44.7µM, PI5P4Ka inh inconclusive, POLI inh 20µM, Pol kappa inh inconclusive
CC(=O)N1CCN(C(C(=O)Nc2c(C)cccc2C)c2cccc(F)c2)CC1 (stereo unspecified)	none (no result: POLH inh, POLB inh, POLI inh, Pol kappa inh)
CC(C)Sc1nnc(NC(=O)c2ccco2)s1	POLH inh 89µM, POLI inh inconclusive
Cc1cc(NS(=O)(=O)c2ccc(NC(=O)/C=C/c3ccccc3)cc2)nc(C)n1	none (no result: POLB inh)
CCc1nnc(N/N=C/c2c(Cl)cccc2Cl)n1N	POLI inh 13µM (no result: PI5P4Ka inh)
Cc1nc(NC(=O)c2ccc(Br)o2)ccc1Br	none
CC1(C(=O)NS(=O)(=O)C2CC2)CCN(C(=O)c2ccc(F)c(Cl)c2)C1 (stereo unspecified)	none (no result: POLH inh, POLB inh, POLI inh, Pol kappa inh)
COc1ccc2ccc3c(c2c1)N=CC1(O3)N(C)c2ccccc2C1(C)C (stereo unspecified)	POLB inh inconclusive, WRN inhibitor 79.4µM, POLI inh 5.01µM (no result: PI5P4Ka inh)
O=C(COc1ccc(CNC[C@H]2O[C@@H](n3ccc(=O)[nH]c3=O)[C@H](O)[C@@H]2O)cc1)Nc1ccccn1	none (no result: POLH inh, POLB inh, POLI inh, Pol kappa inh)
Cc1ccc(-c2ccc(/C=N/NC(=S)Nc3ccccc3)o2)cc1[N+](=O)[O-]	none (no result: PI5P4Ka inh)
CCOCc1ccccc1Nc1ncnc2onc(-c3ccc(Cl)cc3)c12	none (no result: PI5P4Ka inh, WRN inhibitor)
COc1cccc(/C(O)=C2/C(=O)C(=O)N(Cc3cccnc3)C2c2ccco2)c1 (stereo unspecified)	POLB inh inconclusive, POLI inh inconclusive (no result: PI5P4Ka inh)
COC(=O)c1ccc(NCc2cc(O)ccc2O)cc1O	none (no result: POLB inh)
COC1=CC(=O)OC(c2cccc(C(F)(F)F)c2)C1 (stereo unspecified)	none (no result: POLH inh, POLB inh, POLI inh, Pol kappa inh)
CC(=O)c1ccc(S(=O)(=O)N2CCN(C(C)=O)CC2)cc1	POLH inh 22µM
Cc1ccc(-c2ccc(/C=C3/NC(=O)NC3=O)o2)cc1[N+](=O)[O-]	POLH inh inconclusive, POLI inh 50µM, Pol kappa inh inconclusive
O=C(Nc1nnc(S(=O)(=O)N2CCOCC2)s1)c1ccc(Cl)cc1	none
O=C1N=C(N2CCN(c3ccccc3)CC2)S/C1=C\c1cn[nH]c1-c1ccccc1	PI5P4Ka inh -51.5
Cc1csc(N2C(=O)C3C4CCC(O4)C3C2=O)n1 (stereo unspecified)	none (no result: POLB inh)
